# In PMC5540273 (PLoS ONE, 2017):
# What was measured:
# Details in all cases: concentration: 1 μM, replicates: in singlicate; n = 1
# p38-beta = tested on: T1, p38-beta
# T1 construct: gene MAPK11
# p38-delta = tested on: p38-delta
# p38-gamma = tested on: T2, p38-gamma
# T2 construct: gene MAPK12
# 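Note: KINOMEscan kinase panel screen.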
SMILES,%Inh (p38-beta),%Inh (p38-delta),%Inh (p38-gamma)
CNc1nccc(-c2c(-c3ccc(F)cc3)ncn2C2CCN(C)CC2)n1 [SB-222903],13%,9%,0%
Nc1nc(-c2ccc3c(N)n[nH]c3c2)cc(N2CCC[C@@H](C(=O)Nc3ccccc3)C2)n1.O=C(O)C(F)(F)F.O=C(O)C(F)(F)F [GSK2288359],0%,18%,27%
CN1c2ccc(-c3ccc(C(=O)NCCO)cc3)cc2-c2[nH]ncc2S1(=O)=O,4%,9%,10%
CSc1ccc(NC2=C(c3ccccc3Cl)C(=O)NC2=O)cc1 [SB-342411],0%,0%,35%
O=C(CCO)NCCn1ccc2ncnc(Nc3ccc(Oc4cccc(C(F)(F)F)c4)c(Cl)c3)c21,0%,10%,5%
Nc1nccc2scc(-c3ccc4c(c3)CCN4C(=O)Cc3cc(F)ccc3F)c12 [GSK2587663],0%,39%,0%
Cc1ccc(C)c(NC(=O)NCCNc2ccnc(Nc3ccc(F)cc3)n2)c1 [GSK1379878],0%,45%,0%
COc1cc2ncnc(Nc3ccc(OCc4ccccc4Br)c(Cl)c3)c2cc1OC.Cl [GI261590],0%,54%,0%
Nc1nc(-c2ccc3c(N)n[nH]c3c2)cc(N2CCCCC2)n1 [GSK2228768],0%,19%,0%
CN1CCC(n2cnc(-c3ccc(F)cc3)c2-c2ccnc(NC3CCNCC3)n2)CC1 [SB-229482],23%,38%,38%
